# Experimental data as given in the antibiotic and cytotoxicity screens of Wong et al. (2023).
# In all, about 39,000 compounds went through this assay and about 1,500 (3.8%) were called active. This excerpt belongs to a sample that is enriched for actives.
# System: HSkMC (human skeletal muscle cells)
# Assay: cytotoxicity call (relative viability < 0.9)
# Conditions: 10 µM
row,SMILES,cytotoxicity call
1,C[C@H]1CN([C@@H](C)CO)C(=O)c2cc(NS(=O)(=O)c3ccc(Cl)cc3)ccc2O[C@@H]1CN(C)Cc1ccc(Cl)c(Cl)c1,active
2,COc1ccc(NC(=O)Nc2ccc3c(c2)C(=O)N([C@@H](C)CO)C[C@H](C)[C@@H](CN(C)C(=O)Nc2ccc(C(F)(F)F)cc2)OCCCC[C@H](C)O3)cc1,inactive
3,C[C@@H]1CN([C@@H](C)CO)C(=O)c2cc(NC(=O)Nc3ccc(C(F)(F)F)cc3)ccc2O[C@@H](C)CCCCO[C@H]1CN(C)C(=O)c1ccccc1,inactive
4,COc1ccc(CN(C)C[C@@H]2Oc3ccc(NC(=O)Nc4ccc(C(F)(F)F)cc4)cc3C(=O)N([C@H](C)CO)C[C@@H]2C)cc1,active
5,C[C@H]1CN([C@@H](C)CO)C(=O)Cc2cc(NC(=O)CCC(F)(F)F)ccc2O[C@H]1CN(C)Cc1ccc(-c2ccccc2)cc1,inactive
6,Cc1cn(CCN2CCN(c3ccccc3-c3cc(C#N)cc(C(=O)NCCCN4CCCC4)c3)CC2)c2ccccc12,active
7,C[C@@H]1CN([C@H](C)CO)C(=O)Cc2cc(NC(=O)Nc3ccc(C(F)(F)F)cc3)ccc2O[C@H]1CN(C)C(=O)Nc1ccc(F)cc1,inactive
8,C[C@@H]1CN([C@@H](C)CO)C(=O)Cc2cc(NC(=O)C3CCCCC3)ccc2O[C@H]1CN(C)Cc1ccc(Oc2ccccc2)cc1,inactive
9,C[C@H](CO)N1C[C@H](C)[C@@H](CN(C)C(=O)Nc2ccc3c(c2)OCCO3)OCc2cnnn2CCCC1=O,inactive
10,C[C@@H]1CN([C@@H](C)CO)C(=O)c2cccc(NC(=O)c3nc4ccccc4s3)c2O[C@@H]1CN(C)Cc1ccc(C(F)(F)F)cc1,inactive
11,CC1=C(CCC(=O)O)c2cc3[nH]c(cc4nc(cc5[nH]c(cc1n2)c(C)c5C(C)O)C(C)=C4C(C)O)c(C)c3CCC(=O)O (stereo unspecified),inactive
12,C[C@@H]1CN([C@H](C)CO)C(=O)c2cc(NC(=O)NC3CCCCC3)ccc2O[C@H]1CN(C)Cc1ccc(-c2ccccc2)cc1,inactive
13,COc1ccc2c3c([nH]c2c1)[C@H](CO)N(Cc1ccc(cc1)Cl)C[C@]13CCN(CC1)Cc1ccccc1,active
14,CCCC#Cc1ccc2c(c1)O[C@@H](CN(C)Cc1ccc3c(c1)OCO3)[C@H](C)CN([C@H](C)CO)S2(=O)=O,inactive
15,COc1ccc(-c2cnc3c(c2)C(=O)N([C@@H](C)CO)C[C@@H](C)[C@@H](CN(C)C(=O)C2CCOCC2)O3)cc1,inactive
16,O=C(C=CC=Cc1ccc2c(c1)OCO2)N1CCCCC1,inactive
17,CC(C)C#Cc1ccc2c(c1)O[C@H](CN(C)C(=O)Cc1ccccn1)[C@H](C)CN([C@H](C)CO)S2(=O)=O,inactive
18,CNC[C@H]1OCCCC[C@H](C)Oc2ccc(NC(=O)CCCN(C)C)cc2C(=O)N([C@H](C)CO)C[C@@H]1C,inactive
19,COc1oc(C(=O)NC2CCCCC2)c(-c2ccc(Cl)cc2)c1S(=O)(=O)c1ccc2c(c1)OCCO2,inactive
20,COc1ccc2c3c([nH]c2c1)[C@@H](CO)N(C[C@]13CCN(CC1)Cc1nccs1)C(=O)C1CCOCC1,inactive
21,COc1ccc(NC(=O)Nc2ccc3c(c2)C(=O)N([C@@H](C)CO)C[C@@H](C)[C@H](CN(C)Cc2ccc(Cl)c(Cl)c2)OCCCC[C@@H](C)O3)cc1,inactive

row,SMILES,cytotoxicity call
1,C[C@H]1CCCCO[C@H](CN(C)Cc2ccc(C(F)(F)F)cc2)[C@@H](C)CN([C@@H](C)CO)C(=O)c2cc(NS(=O)(=O)c3ccc(Cl)cc3)ccc2O1,active
2,C[C@H](CO)N1C[C@H](C)[C@@H](CN(C)C(=O)c2ccccn2)Oc2cc(C#Cc3ccc(F)cc3)ccc2S1(=O)=O,inactive
3,CC(C)CC#Cc1ccc2c(c1)O[C@H](CN(C)S(=O)(=O)c1cccc(F)c1)[C@H](C)CN([C@@H](C)CO)S2(=O)=O,inactive
4,C[C@@H]1CCCCO[C@H](CN(C)C(=O)Nc2cccc3ccccc23)[C@H](C)CN([C@@H](C)CO)C(=O)c2cc(NC(=O)C3CCCCC3)ccc2O1,inactive
5,COc1ccc(S(=O)(=O)Nc2ccc3c(c2)C(=O)N([C@@H](C)CO)C[C@@H](C)[C@H](CN(C)S(=O)(=O)c2ccc(F)cc2)O3)cc1,inactive
6,C[C@@H]1CN([C@H](C)CO)C(=O)c2cc(NC(=O)CCCN(C)C)ccc2O[C@H]1CN(C)S(=O)(=O)c1cn(C)cn1,inactive
7,Cc1noc(C)c1S(=O)(=O)Nc1ccc2c(c1)CC(=O)N([C@H](C)CO)C[C@@H](C)[C@H](CN(C)S(=O)(=O)c1cccs1)O2,inactive
8,Cc1ccc(S(=O)(=O)Nc2ccc3c(c2)C(=O)N([C@H](C)CO)C[C@H](C)[C@H](CN(C)Cc2ccc(Oc4ccccc4)cc2)O3)cc1,inactive
9,Cc1ccc(S(=O)(=O)N(C)C[C@@H]2Oc3cc(Br)ccc3S(=O)(=O)N([C@@H](C)CO)C[C@@H]2C)cc1,inactive
10,C[C@@H]1CN([C@@H](C)CO)C(=O)Cc2cc(NC(=O)C3CCCCC3)ccc2O[C@@H]1CN(C)Cc1ccc(Cl)c(Cl)c1,active
11,O=C(Nc1ccc(Oc2ccc(Cl)cc2)c(Cl)c1)c1cc(I)cc(I)c1O,active
12,C[C@@H]1CCCCO[C@H](CN(C)Cc2ccc(C(F)(F)F)cc2)[C@H](C)CN([C@@H](C)CO)C(=O)c2cc(NS(=O)(=O)c3ccccc3)ccc2O1,inactive
13,Cc1cc(C)c(/N=c2\scc(C)n2Cc2ccccc2)c(C)c1,inactive
14,COc1ccc(NC(=O)N(C)C[C@H]2OCCCC[C@@H](C)Oc3ccc(NC(=O)C4CCCCC4)cc3C(=O)N([C@@H](C)CO)C[C@H]2C)cc1,inactive
15,C[C@@H]1CN([C@@H](C)CO)C(=O)c2cc(NS(=O)(=O)c3ccc(Cl)cc3)ccc2O[C@@H](C)CCCCO[C@H]1CN(C)Cc1ccc(C(F)(F)F)cc1,active
16,C[C@H](CO)N1C[C@H](C)[C@@H](CN(C)S(=O)(=O)c2cccs2)Oc2ccc(NS(=O)(=O)c3cccs3)cc2CC1=O,inactive
17,C[C@@H]1CN([C@H](C)CO)C(=O)Cc2cc(NS(=O)(=O)c3cccs3)ccc2O[C@H]1CN(C)S(=O)(=O)c1ccc(F)cc1,inactive
18,C[C@@H]1CCCCO[C@H](CN(C)Cc2ccc(Cl)c(Cl)c2)[C@H](C)CN([C@@H](C)CO)C(=O)c2cc(NS(=O)(=O)c3ccc(Cl)cc3)ccc2O1,inactive
19,COc1ccc(S(=O)(=O)Nc2ccc3c(c2)C(=O)N([C@H](C)CO)C[C@H](C)[C@@H](CN(C)Cc2ccc(Cl)c(Cl)c2)O3)cc1,inactive
20,COc1ccc(NC(=O)Nc2ccc3c(c2)C(=O)N([C@@H](C)CO)C[C@@H](C)[C@@H](CN(C)Cc2ccccc2)OCCCC[C@@H](C)O3)cc1,inactive
21,C[C@@H]1CN([C@H](C)CO)C(=O)c2cc(NC(=O)Nc3ccccc3)ccc2O[C@@H]1CN(C)Cc1ccc(Oc2ccccc2)cc1,active

row,SMILES,cytotoxicity call
1,COc1ccc(S(=O)(=O)N(C)C[C@@H]2OCCCC[C@@H](C)Oc3ccc(NC(=O)c4ccccc4)cc3C(=O)N([C@H](C)CO)C[C@H]2C)cc1,inactive
2,C[C@@H]1CN([C@H](C)CO)C(=O)c2cc(NC(=O)Cc3cn(C)c4ccccc34)ccc2O[C@H]1CN(C)Cc1ccc(-c2ccccc2)cc1,inactive
3,C[C@@H]1CN([C@H](C)CO)C(=O)c2cc(NC(=O)Nc3ccc(C(F)(F)F)cc3)ccc2O[C@@H](C)CCCCO[C@@H]1CN(C)S(=O)(=O)c1cccs1,inactive
4,C[C@@H]1CCCCO[C@@H](CN(C)S(=O)(=O)c2ccccc2)[C@H](C)CN([C@@H](C)CO)C(=O)c2cc(NS(=O)(=O)c3cn(C)cn3)ccc2O1,inactive
5,C[C@@H]1CN([C@H](C)CO)C(=O)c2cc(NC(=O)Nc3ccc(C(F)(F)F)cc3)ccc2O[C@@H]1CN(C)Cc1ccccc1,inactive
6,O=C(CCC(=O)N1CCOCC1)Nc1c(F)c(F)nc(N2CCOCC2)c1F,inactive
7,C[C@@H]1CCCCO[C@H](CN(C)Cc2ccncc2)[C@@H](C)CN([C@@H](C)CO)C(=O)c2cc(NC(=O)Nc3cccc4ccccc34)ccc2O1,inactive
8,C[C@H]1CN([C@@H](C)CO)C(=O)Cc2cc(NS(=O)(=O)c3ccc(Cl)cc3)ccc2O[C@H]1CN(C)C(=O)Nc1ccc(C(F)(F)F)cc1,inactive
9,Cc1noc(C)c1S(=O)(=O)Nc1ccc2c(c1)C(=O)N([C@@H](C)CO)C[C@H](C)[C@H](CN(C)S(=O)(=O)c1cccs1)O2,inactive
10,C[C@@H]1CCCCO[C@H](CN(C)C(=O)CCC(F)(F)F)[C@H](C)CN([C@@H](C)CO)C(=O)c2cc(NS(=O)(=O)c3cccs3)ccc2O1,inactive
11,C[C@@H]1CCCCO[C@@H](CN(C)Cc2ccc(C(F)(F)F)cc2)[C@@H](C)CN([C@H](C)CO)C(=O)c2cc(NC(=O)Nc3ccc(C(F)(F)F)cc3)ccc2O1,inactive
12,O=C(N[C@@H](c1ccc(-c2ccccc2)cc1)c1cnccn1)C1CCN(CCOc2ccc(F)cc2)CC1,inactive
13,O=C1CN(S(=O)(=O)Cc2ccccc2)C[C@H]2[C@H](c3ccc(C#Cc4ccc(F)cc4)cc3)[C@@H](CO)N12,active
14,C[C@@H]1CN([C@H](C)CO)C(=O)c2cc(NC(=O)Nc3ccc(C(F)(F)F)cc3)ccc2O[C@H]1CN(C)CC1CCCCC1,inactive
15,C[C@H](CO)N1C[C@H](C)[C@H](CN(C)C(=O)Nc2ccccc2)Oc2c(NC(=O)Nc3cccc4ccccc34)cccc2C1=O,inactive
16,C[C@H]1CCCCO[C@@H](CN(C)Cc2ccc(C(F)(F)F)cc2)[C@@H](C)CN([C@@H](C)CO)C(=O)c2cc(NS(=O)(=O)c3ccc(F)cc3)ccc2O1,inactive
17,CN1C(=O)c2cc(NS(=O)(=O)c3cccc(F)c3)ccc2OC[C@H]2O[C@H](CC(=O)NCCN3CCCCC3)CC[C@@H]21,inactive
18,C[C@@H]1CN([C@H](C)CO)C(=O)c2cccc(NC(=O)c3ccc(-c4nccs4)cc3)c2O[C@H]1CN(C)C(=O)Nc1ccccc1,inactive
19,C[C@@H]1CN([C@@H](C)CO)S(=O)(=O)c2ccc(C#C[C@@H](C)O)cc2O[C@H]1CN(C)C(=O)c1ccncc1,inactive
